Where “and” joins values, the source holds several entries; their conditions need not be identical. Equal values may be shown once. Inconclusive results are not listed. Entries that show only a call come without a potency. Calls of active or inactive are those of the source. Calls follow the shape of the dose curve; as a rule, active = well fitted cell-killing curve with a large enough effect in the repeat runs; inconclusive = weak or mixed curves; inactive = no such curve, though single readings can be large or run the other way.
test: qHTS assay to identify small molecule agonists of the peroxisome proliferator-activated receptor delta (PPARd) signaling pathway - cell viability counter screen (AID 743211); settings: PPARd-bla HEK293H viability, CellTiter-Glo luminescence, 17 h; series mostly up to 62.6 µM; activity change, negative = cytotoxicity: at the top concentration; also: nearly all actives have a fitted effect of over 55% in size
Text: U.S. Tox21 Program National Center for Advancing Translational Sciences [NCATS] NIH Chemical Genomics Center [NCGC] U.S. Environmental Protection Agency [EPA] National Institutes of Environmental Health Sciences [NIEHS] National Toxicology Program [NTP] U.S. Food and Drug Administration [FDA] Tox21 Assay Overview: The peroxisome proliferator-activated receptors (PPARs) are lipid-activated transcription factors of the nuclear receptor superfamily with three distinct subtypes namely PPAR alpha, PPAR delta (PPARd) and PPAR gamma. All these subtypes heterodimerizes with Retinoid X receptor (RXR) and have different physiological functions. […] To identify the compounds that activate PPAR-delta signaling, GeneBLAzer PPAR delta UAS-bla HEK293H cell line (Invitrogen, Carlsbad, CA, USA) containing a beta-lactamase reporter gene under the control of an Upstream Activator Sequence (UAS) was used to screen the Tox21 compound library. The cytotoxicity of the Tox21 compound library against the PPARd-bla cell line was tested in parallel by measuring the cell viability using CellTiter-Glo assay (Promega, Madison, WI) in the same wells.
Tox21 Assay Protocol Summary: PPARd-bla cells were dispensed at 3000 cells/6uL/well in 1536-well black wall/clear bottom plates using a Multidrop Combi (Thermo Fisher Scientific, Waltham, MA) dispenser. After the assay plates were incubated at 37 C and 5% CO2 for 5 h, 23 nL of compounds dissolved in DMSO, positive controls or DMSO only was transferred to the assay plate by a Pintool station (Kalypsys, San Diego, CA). The assay plates were incubated at 37C for 17 h. After 1 uL of LiveBLAzerTM B/G FRET substrate was added using a Bioraptr Flying Reagent Dispenser (FRD) workstation (Beckman Coulter, Indianapolis, IN, USA), the plates were incubated at room temperature for 2 h, and fluorescence intensity was measured by an Envision plate reader (PerkinElmer, Shelton, CT). For cell viability readout that measures cytotoxicity, 3 ul/well of CellTiter-Glo reagent was added into the assay plates using a Bioraptr FRD. After 30 min incubation at room temperature, the luminescence intensity in the plates was measured using a ViewLux plate reader (PerkinElmer).
Potency is read from the fitted curve at half-maximal effect.

Row | Compound | Potency | activity change, negative = cytotoxicity
1 | O=C(O)CC[N+](=O)[O-] | inactive | 
2 | C#C[C@]1(O)CC[C@H]2[C@@H]3CCC4=CC(=O)CC[C@]4(C)[C@H]3CC[C@@]21C | inactive | 
3 | c1ccc(NNc2ccccc2)cc1 | inactive | 
4 | Nc1ccc(Cl)cc1N |  | -14% [at 81.1 µM] (inactive)
5 | Nc1cccnc1 | inactive | 
6 | CCCCCCCCC(=O)NCc1ccc(O)c(OC)c1 | inactive | 
7 | CNC(=O)N(C)c1nnc(C(C)(C)C)s1 | inactive | 
8 | Nc1c(Cl)cc([N+](=O)[O-])cc1Cl |  | -0.511% [at 81.1 µM] (inactive)
9 | CCOc1cc(C=O)ccc1O | inactive | 
10 | Cc1cccc(N)c1N | inactive | 
11 | C1=Cc2cccc3cccc1c23 | inactive | 
12 | COC(=O)c1sccc1S(=O)(=O)NC(=O)Nc1nc(C)nc(OC)n1 | inactive | 
13 | CCN(CC)C(=O)SCc1ccc(Cl)cc1 |  | -0.0674% (inactive)
14 | CCCCN(CCCC)N=O | inactive | 
15 | c1cc(OCC2CO2)ccc1Cc1ccc(OCC2CO2)cc1 (stereo not given) | inactive | 
16 | CCCCC(CC)COC(=O)Cl (stereo not given) | inactive | 
17 | CC(C)c1ccc(CO)cc1 | inactive | 
18 | CCOCN(C(=O)CCl)c1c(C)cccc1CC | 41.2 µM (active) | 
19 | CCOc1cc(Oc2ccc(C(F)(F)F)cc2Cl)ccc1[N+](=O)[O-] | inactive | 
20 | O=c1oc2ccccc2c(O)c1C(CC(O)c1ccc(-c2ccc(Br)cc2)cc1)c1ccccc1 (stereo not given) | inactive | 

Row | Compound | Potency | activity change, negative = cytotoxicity
21 | CCC(C)c1ccc(O)cc1 (stereo not given) |  | 1.04% (inactive)
22 | CCc1cccc(CC)c1N(COC)C(=O)CCl | inactive | 
23 | S=C1NCCN1 | inactive | 
24 | COc1ccc(C=O)cc1 | inactive | 
25 | N#CCCCl | inactive | 
26 | N#CC(Br)Br | inactive | 
27 | c1ccc(P(c2ccccc2)c2ccccc2)cc1 | inactive | 
28 | C[C@]12CCC(=O)C(O)=C1CC[C@@H]1[C@@H]2CC[C@]2(C)C(=O)CC[C@@H]12 | inactive | 
29 | c1nc[nH]n1 | inactive | 
30 | CC(O)CCO (stereo not given) | inactive | 
31 | O=S(=O)(Oc1ccc(Cl)cc1)c1ccc(Cl)cc1 | inactive | 
32 | CCCCNC(=O)n1c(NC(=O)OC)nc2ccccc21 | inactive | 
33 | Oc1c(Cl)c(Cl)c(Cl)c(Cl)c1Cl |  | -3.42% (inactive)
34 | O=C(NC(=O)c1c(F)cccc1F)Nc1ccc(Cl)cc1 | inactive | 
35 | Oc1cc(Cl)ccc1Oc1ccc(Cl)cc1Cl | 20 µM (active) and 15 µM (active) | 
36 | O=P(Oc1ccccc1)(Oc1ccccc1)Oc1ccccc1 | 24.4 µM (active) | 
37 | CCN(N=O)C(N)=O | inactive | 
38 | CCCCCc1cc(O)cc(O)c1 |  | -1.65% [at 81.1 µM] (inactive)
39 | CCCCCCCCCCCOC(=O)c1ccccc1C(=O)OCCCCCCCCCCC | inactive | 
40 | C=C(C)[C@H]1Cc2c(ccc3c2O[C@@H]2COc4cc(OC)c(OC)cc4[C@@H]2C3=O)O1 |  | -18.3% [at 81.1 µM] (inactive)
